PubChem BioAssay (NCI)
This is part of a sample that, as a whole, favours compounds with a hit. Of some 83,000 tested, about 20% had one in any assay.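 Testing used 96-well plates and a 48-hour single-concentration exposure. Example: -40 means 40% of the starting cells died.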 A number with no mark means an inactive call. The source made the active and inactive calls. How the source made its calls: active means growth percent below 10; inactive means the rest.

Assays:
Assay in all cases: NCI-60 one-dose screen, 48 h (100 = growth as untreated, 0 = no growth, -100 = all killed)
Settings in all cases: 10 µM unless noted
SK-MEL-2 melanoma = tested on: SK-MEL-2 melanoma
EKVX NSCLC = tested on: EKVX NSCLC
SN12C renal = tested on: SN12C renal
UO-31 renal = tested on: UO-31 renal
TK-10 renal = tested on: TK-10 renal
ACHN renal = tested on: ACHN renal
CAKI-1 renal = tested on: CAKI-1 renal
A498 renal = tested on: A498 renal
CCRF-CEM leukemia = tested on: CCRF-CEM leukemia
MOLT-4 leukemia = tested on: MOLT-4 leukemia

Compound	growth (SK-MEL-2 melanoma)	growth (EKVX NSCLC)	growth (SN12C renal)	growth (UO-31 renal)	growth (TK-10 renal)	growth (ACHN renal)	growth (CAKI-1 renal)	growth (A498 renal)	growth (CCRF-CEM leukemia)	growth (MOLT-4 leukemia)
O=C1Nc2c(ccc(Cl)c2Cl)/C1=C\c1ccc(C(F)(F)F)cc1	91.4%	55.2%	79.7%	57.9%	96.4%	86.5%	65.9%	102%	6.78% (active)	44.3%
COc1cc(/C=C/c2cc(/C=C/c3ccc(O)c(OC)c3)n(-c3c(Cl)cccc3Cl)c(=O)n2)ccc1O	82.9%	41.4%	27.8%	25.2%	86%	37.8%	63.2%	78.5%	10.4%	9.71% (active)
COc1cc2nc(N3CCCC3)nc(NCCc3ccccc3)c2cc1OC	103%	59.5%	75.9%	69.2%	98.3%	85.7%	80.5%	83.1%	0.115% (active)	-2.23% (active)
COc1ccc(C2CC(c3ccc(Cl)cc3)=NN2/C=C2\SC(=S)N(NC(=O)Cc3ccccc3Nc3c(Cl)cccc3Cl)C2=O)cc1 (stereo not given)	80.5%	62.2%	48.5%	-30.2% (active)	52.9%	-34.3% (active)	62.8%	72%	38.3%	13.5%
CCCc1cc(=O)n2c(C(=O)Nc3ccc(F)cc3)c(C(=O)Nc3ccc(F)cc3)sc2n1	70.7% [30 µM]	62.5% [30 µM]	65.7% [30 µM]	19.3% [30 µM]	38.9% [30 µM]	48.4% [30 µM]	44.3% [30 µM]	139% [30 µM]	77.1% [30 µM]	97.9% [30 µM]
O=C(CCN1C(=O)/C(=C/c2ccc(Cl)cc2)SC1=S)NCCCN1CCOCC1	106%	90.9%	98.5%	84.9%	110%	91.4%	94.4%	106%	103%	102%
C#Cc1cccc(NC(=O)c2ccccc2NC(=O)CCl)c1	90.2% [8.25 µM]	94.1% [8.25 µM]	64.6% [8.25 µM]	86.9% [8.25 µM]	91% [8.25 µM]	92% [8.25 µM]	87.9% [8.25 µM]	107% [8.25 µM]	50.4% [8.25 µM]	70.3% [8.25 µM]
COC(=O)c1ccc2oc(NC(=O)c3ccc(Nc4ccc([N+](=O)[O-])cc4C)c([N+](=O)[O-])c3)nc2c1	101%	79.9%	97.2%	90.7%	100%	104%	89.5%	108%	107%	105%
NC1=C(Cl)C(=O)c2ccc(S(N)(=O)=O)cc2C1=O	-73.6% (active)	-77.6% (active)	-67.5% (active)	-95.9% (active)	-16.5% (active)	-95.6% (active)	-63.8% (active)	-99.5% (active)	20.1%	11.8%
CC(C)(C)CC(C)(C)c1ccc(OCCOCC[N+](C)(C)Cc2ccccc2)cc1	-69.4% (active)	22.3%	-29.2% (active)	86.1%	-0.335% (active)	73.2%	97.3%	17.7%	-25.8% (active)	-20% (active)
CC(C)C[C@@H](NC(=O)[C@@H](Cc1ccccc1)NC(=O)c1cnccn1)B1Oc2ccc(C[C@H](NC(=O)[C@H](Cc3ccc4c(c3)OB([C@@H](CC(C)C)NC(=O)[C@@H](Cc3ccccc3)NC(=O)c3cnccn3)O4)NC(=O)[C@@H](N)CC3CCC4OB([C@@H](CC(C)C)NC(=O)[C@@H](CC5CCCCC5)NC(=O)C5CNCCN5)OC4C3)C(=O)NCCCC[C@@H]3NC(=O)[C@@H](Cc4ccccc4)NC(=O)[C@H](CC(=O)O)NC(=O)CNC(=O)[C@H](CCCNC(=N)N)NC3=O)cc2O1 (stereo not given in full)	-15.9% (active)	-16.4% (active)	-40.2% (active)	-27.2% (active)	-77.8% (active)	-11.9% (active)	-40.9% (active)	-96% (active)	2.22% (active)	1.17% (active)
C#CCOc1ccc2ncnc(Nc3cccc(CNC(=O)CCl)c3)c2c1	49.6% [8.25 µM]	58.7% [8.25 µM]	30.3% [8.25 µM]	39.8% [8.25 µM]	38% [8.25 µM]	37.8% [8.25 µM]	39.6% [8.25 µM]	-1.38% [8.25 µM] (active)	14.4% [8.25 µM]	15.1% [8.25 µM]
C=CC(=O)Nc1cccc(-c2nc(SC)nc(Nc3cccc(OC)c3)c2C#N)c1	71.2%	72%	44.6%	42.3%	78.9%	45.7%	44.9%	9.73% (active)	57.5%	39.5%
Cn1c(=O)c2c(nc3n(-c4ccc(Cl)cc4Cl)c(Sc4nc(-c5ccccc5)c(C#N)c(=O)[nH]4)cn23)n(C)c1=O	99%	59.5%	33%	-1.67% (active)	5.58% (active)	14.2%	59.4%	33.5%	47.7%	75.8%
OC(c1cc2cc(Cl)c(Cl)cc2c2cc(C(F)(F)F)ccc12)C1CCCCN1 (stereo not given)	-54.2% (active)	-24.8% (active)	-73.2% (active)	-74.2% (active)	-75.2% (active)	-82.5% (active)	-46.4% (active)	48.1%	-45% (active)	-60.3% (active)
CN(Cc1cc(Cl)cc(Cl)c1O)Cc1cc(Cl)cc(Cl)c1O	93.5%	83.6%	71.1%	46.2%	61.4%	52.8%	42.9%	89.6%	48.7%	47.7%
O=C(COc1cccc(/C=C2\COc3ccc(Cl)cc3C2=O)c1)c1ccc(Cl)cc1	54.2%	101%	97.3%	69.3%	98.4%	91%	84.2%	111%	2.99% (active)	41.2%
O=C(/C=C/c1cccc(Cl)c1)c1ccc(O)c(CN2CCN(c3cc4c(cc3F)c(=O)c(C(=O)O)cn4C3CC3)CC2)c1	53.7%	55.7%	18.9%	21.5%	48.1%	27.7%	44.6%	25.9%	25.1%	59.9%
O=C(COc1cccc(/C=C2\COc3ccccc3C2=O)c1)Nc1nccs1	65%	72.2%	78.4%	67.3%	64.2%	88.2%	83.5%	102%	-58.5% (active)	-48.4% (active)
COc1cc(/C=C/C(=O)c2ccc(O)c(CN3CCN(c4cc5c(cc4F)c(=O)c(C(=O)O)cn5C4CC4)CC3)c2)cc(OC)c1OC	66.2%	49.4%	38.2%	47.4%	107%	46.1%	54.7%	93%	9.83% (active)	33.3%
COC(=O)c1ccc(NC(=O)c2ccc(-c3cccc([N+](=O)[O-])c3)o2)cc1	98.4%	79%	97.3%	72.9%	111%	94.6%	88%	105%	107%	103%
O=S(=O)(Nc1ccc(NS(=O)(=O)c2ccccc2)c(Cl)c1)c1ccccc1	91.6%	106%	102%	88.7%	100%	105%	92.4%	113%	92%	79%
Cn1cc(-c2nonc2-c2c[nH]c3ccc(F)cc23)c2cccnc21	90.1%	63%	85.5%	63.3%	85.9%	78.5%	63.9%	85.1%	83%	63.4%
Cc1cc(C)nc(SC2=C(Nc3cccc(Cl)c3)C(=O)N(Cc3ccccc3)C2=O)n1	75.9% [30 µM]	56% [30 µM]	71.9% [30 µM]	34% [30 µM]	97.2% [30 µM]	68.2% [30 µM]	66% [30 µM]	67.2% [30 µM]	26.2% [30 µM]	7.17% [30 µM] (active)
O=C(C(=O)c1ccc2c(c1)OCO2)c1ccc2c(c1)OCO2	112%	124%	107%	100%	105%	111%	107%	98.1%	95.6%	117%
